From PubChem
Shown are actives, neighbours in structure and some others; about 7.4% of the full set was active somewhere.
SMN2 splice enh – SMN2 splice variant enhancement | HEK293 SMN2-luciferase splicing reporter, luminescence, 30-36 h | Potency, µM (doses to about 46.1 µM), most hits filed as activators | actives 2.8% (n = 210,000) | AID 1458; also: nearly all actives have a fitted effect of over 55% in size
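HEK293 cells carry an SMN2 minigene-luciferase reporter in which exon 7 inclusion puts luciferase in frame. Cells were seeded at 2000 cells/well, attached for 10-12 hours, then exposed to compounds for 30-36 hours at 37C before ONE-Glo luminescence.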
Rab9 promoter act – activates the Rab9 promoter; Huh7 Rab9 promoter-luciferase reporter, luminescence, 24 h; actives 2.8% (n = 320,000); Potency, µM (top dose mostly 9.22 µM), most hits filed as activators; also: nearly all actives have a fitted effect of over 60% in size
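Huh7 cells stably carrying a Rab9 promoter-luciferase reporter, 1500 cells per well in OP-MEM I with 10% FBS, treated with compound 24 hours at 37C. Luciferase activity read by luminescence after 10 minutes with Amplite reagent.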
ELG1 genotox – induces genotoxicity in HEK293T cells with luciferase-tagged ELG1; actives 1.3% (n = 330,000); AID 504466; HEK293T ELG1-luciferase reporter, luminescence, 16 h; Potency, µM (series often up to 46 µM), actives largely listed as activators; also: nearly all actives have a fitted effect of over 60% in size
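16 hr compound incubation (37 °C, 5% CO2) of HEK293T cells carrying luciferase-tagged ELG1; luciferase then measured by ONE-Glo luminescence after 30 min at RT.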
p53 reactivator – restores transcriptional activity of mutant p53. actives 0.063% (n = 320,000). H1299 p53-A138V BP100-luciferase reporter, luminescence, 24 h. Potency, µM (titrated, usually from 92.2 µM), most hits filed as activators; also: nearly all actives have a fitted effect of over 45% in size
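p53-null H1299 cells stably carrying temperature-sensitive p53-A138V and a BP100-luciferase reporter were pinned with compounds (4-point, 1:5 series) and held 24 hrs at 37 deg C. Luminescence was read 10 min after detection reagent.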
FLuc counter – inhibits or activates purified firefly luciferase, miR-21 counter-screen. P08659. purified FLuc, Km substrates, luminescence inhibition. Potency, µM (top dose mostly 57.5 µM), most hits filed as inhibitors. actives 6.9% (n = 360,000). AID 588342; also: nearly all actives have a fitted effect of over 55% in size
Target sequence (P08659 whole entry, looked up): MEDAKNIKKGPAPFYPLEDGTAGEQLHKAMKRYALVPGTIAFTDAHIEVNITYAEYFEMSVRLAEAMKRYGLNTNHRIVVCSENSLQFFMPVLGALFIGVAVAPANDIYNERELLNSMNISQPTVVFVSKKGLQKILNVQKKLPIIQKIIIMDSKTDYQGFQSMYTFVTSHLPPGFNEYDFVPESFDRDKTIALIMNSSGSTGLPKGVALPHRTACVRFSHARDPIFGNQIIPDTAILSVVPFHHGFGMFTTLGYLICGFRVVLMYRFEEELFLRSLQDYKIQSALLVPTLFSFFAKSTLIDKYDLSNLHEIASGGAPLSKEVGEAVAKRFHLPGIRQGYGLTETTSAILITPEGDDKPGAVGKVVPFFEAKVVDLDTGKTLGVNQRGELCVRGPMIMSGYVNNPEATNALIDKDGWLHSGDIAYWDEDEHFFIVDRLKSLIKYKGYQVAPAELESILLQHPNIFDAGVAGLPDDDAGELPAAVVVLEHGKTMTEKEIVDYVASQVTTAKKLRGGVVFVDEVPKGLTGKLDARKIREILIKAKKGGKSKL
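Purified P. pyralis luciferase (10nM final) with 10uM D-luciferin and 10uM ATP (Km levels) in 50mM Tris acetate pH 7.5, 10mM Mg acetate, 0.01% Tween-20, 0.05% BSA; qHTS 6-point titration, ~60 µM downward; luminescence read.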
NPC1 prom act – activates the NPC1 promoter. Huh7 NPC1 promoter luciferase reporter, 24 h. Potency, µM (titrated, usually from 9.22 µM), most hits filed as activators. actives 2.4% (n = 320,000). AID 485313; also: nearly all actives have a fitted effect of over 60% in size
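Huh7 cells stably carrying NPC1 promoter–luciferase, plated in Opti-MEM with 10% FBS for 2 h, were exposed to compound in DMSO for 24 h at 37 °C; luciferase reagent was added for 10 min and luminescence read.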
A number is an active result; . = inactive; ? = inconclusive; / = not tested or not shown; [ ] = remark or other dose. Calls follow the shape of the dose curve; as a rule, active = well fitted curve in the direction sought with a large enough effect; inconclusive = small, poorly fitted or top-dose-only effect, or another doubt; inactive = no such curve, though single readings can be large; an effect the other way counts as inactive or inconclusive.

SMILES	SMN2 splice enh	Rab9 promoter act	ELG1 genotox	p53 reactivator	FLuc counter	NPC1 prom act
O=C(O)/C=C/c1cccc(NC(=O)c2ccccc2)c1	/	.	.	.	?	.
Oc1ccc(C=Nc2ccccc2-c2nc3ccccc3[nH]2)cc1	13µM	.	.	?	27µM	?
CC(C)(C)c1ccc(-c2nnc(SCCN3C(=O)c4ccccc4C3=O)o2)cc1	.	.	.	.	15µM	.
O=C(Nc1cnc2ccccn2c1=O)c1ccc(Cl)cc1Cl	1.58µM	0.282µM	?	.	1.69µM	0.316µM
COCC1C2CC[C@H]3C(OCc4ccc(OC)cc4)OC[C@]4(C)[C@H]3C2=C(CN4C(=O)OC(C)(C)C)[C@H](C)C1COC (stereo not given in full)	.	/	/	/	/	/
COc1ccc(NC(=O)c2cc(=O)c3ccccc3o2)cn1	.	.	.	.	.	.
COc1ccc(CCNC(=O)CCS(=O)(=O)c2ccc3c(c2)NC(=O)CO3)cc1OC	/	.	.	.	.	.
CC(Oc1ccc(Cl)cc1Cl)C(=O)Nc1ccc(O)cc1 (stereo not given)	.	.	.	.	.	.
COC(=O)c1ccccc1NC(=O)Nc1ncccc1C	.	.	.	.	.	.
Cc1cccc(-n2c(=O)c3c4c(sc3n3cnnc23)CCCC4)c1	.	/	/	/	.	/
CCn1c(NN)nc2sc3c(c2c1=O)CCC3	.	.	.	.	.	.
O=C(N/N=C/c1ccccc1O)c1ccc2c(c1)OCO2	/	.	15µM	?	2.7µM	?
O=C(c1ccc(-c2ccccc2Cl)o1)N1CCN(c2ccccc2O)CC1	/	.	.	.	?	.
COc1ccc(O)c(C(=O)/C=C/c2cc3ccccc3o2)c1	/	.	/	/	?	.
Oc1ccc2ccccc2c1/C=N/c1nccs1	.	.	.	.	.	.
CCNC(=O)c1cc(S(=O)(=O)N2CCSCC2)ccc1OC	/	.	.	.	.	.
Cc1ccc(NC(=O)c2ccc3c(c2)OCCO3)nc1	/	0.35µM	?	.	1.3µM	0.63µM
COc1ccc(Cc2nnc(NC(=O)c3cccs3)s2)cc1	.	.	?	.	?	.
COc1ccc2cc3cc(C(=O)N4CC(C)CC(C)C4)oc3nc2c1 (stereo not given)	/	?	.	.	?	.
Cc1cccc(C(=O)Oc2ccc(/C=N/O)cc2)c1	.	.	?	?	7.6µM	.
CCCCC(=O)OCC(=O)Nc1ccc(SC(F)F)cc1	.	.	.	.	21.3µM	.
COc1cc(C(=O)Nc2cccc(NC(=O)c3ccccc3)c2)cc(OC)c1OC	/	.	.	/	15µM	.
O=c1c(Cl)c(N2CCOCC2)cnn1-c1nc2ccccc2[nH]1	11µM	1.6µM	?	.	11µM	2.5µM
Cc1cc(Br)c(NC(=O)CSc2n[nH]c(N)n2)c(Br)c1	/	/	.	.	/	/
Oc1ccc(/C=C/c2ccnc3ccccc23)cc1	.	.	.	.	24µM	.
SMILES	SMN2 splice enh	Rab9 promoter act	ELG1 genotox	p53 reactivator	FLuc counter	NPC1 prom act
CCc1ccc(-c2cn3c(n2)SCC3)cc1	/	1.4µM	?	.	2.4µM	1.6µM
Cc1ccc(-c2cn3c(n2)SCC3)cc1	11µM	2µM	.	?	?	2.2µM
COc1ccc(S(=O)(=O)N/N=C(/C)c2cccc(NC(=O)c3ccccc3Cl)c2)cc1	.	.	.	.	27µM	.
S=C1NC2(CCS1)Oc1ccccc1C1CC(c3ccccc3)=NN12 (stereo not given)	/	.	.	.	27µM	.
COc1ccc(C)cc1NC(=O)c1nnn(Cc2cccc(Br)c2)c1N	.	/	/	/	.	/
Cc1ccc(-c2csc(N/N=C/c3ccco3)n2)c(C)c1	3.98µM	.	.	.	.	.
O=C(CSc1cn(CC(=O)N2CCCC2)c2ccccc12)Nc1ccccc1C(F)(F)F	/	/	/	/	.	/
Fc1ccc(-c2ccc(CNCCSc3nnnn3-c3ccccc3)o2)cc1	/	/	/	/	.	/
CC(=O)Oc1ccc(/C(C)=N/N2CCN(Cc3ccc(C)cc3)CC2)cc1	/	.	.	/	.	.
CC(=O)CSc1nc2cc3c(cc2cc1C#N)OCCO3	/	?	?	?	0.67µM	3.2µM
COCCn1c(C)cc(/C=C2/SC(=O)N(CC(=O)N3CCCC3)C2=O)c1C	/	.	.	.	19µM	.
CCN1C(=O)/C(=C2\SC(N3CCOCC3)=NC2=O)c2ccccc21	/	.	.	.	11µM	.
Cc1cccc(NC(=O)CNC(=O)Cn2cc(C(F)(F)F)cc(Cl)c2=O)c1C	/	.	.	.	.	.
O=C(Nc1ccc2nc(-c3cccnc3)[nH]c2c1)c1ccccc1F	.	.	.	.	15µM	.
C=CCn1c(C)cc(C(=O)COc2nncc3ccccc23)c1C	?	?	10.3µM	?	15.1µM	1.41µM
CCN(Cc1nc2ccccc2c(=O)[nH]1)C(=O)COc1ccccc1Cc1ccccc1	/	.	.	.	.	.
O=C(COC(=O)c1ccccc1Br)NCC1CCCO1 (stereo not given)	/	/	.	.	/	/
COc1ccccc1NS(=O)(=O)c1cccc(C(=O)N/N=C/c2ccc3c(c2)OCCO3)c1	.	.	.	.	11µM	.
COc1cccc(NC(=O)COc2ccc(Br)c(C)c2)c1	/	.	.	.	19µM	.
CN1CC(=O)N/C1=N/C(=O)Nc1cccc(Cl)c1	.	?	/	/	/	?
Cc1cc(C)c2c(N)c(C(=O)Nc3ccccc3F)sc2n1	/	2.2µM	?	.	/	1.8µM
Cc1nc(NC(=O)COc2ccccc2)sc1C(=O)Nc1ccccc1	?	.	.	.	.	.
COc1ccc(C)cc1-n1nnnc1SCc1nc2ccccc2s1	.	?	.	?	11µM	?
Cc1occc1C(=O)N(Cc1nc(-c2ccccc2)no1)C(C)C	/	.	.[9.26 µM]	.	.	.
COc1ccc2cc(-c3[nH]ncc3CN3CCCCO3)ccc2c1	/	?	.	?	15.1µM	.
SMILES	SMN2 splice enh	Rab9 promoter act	ELG1 genotox	p53 reactivator	FLuc counter	NPC1 prom act
COc1ccc(NC(=O)c2coc(=O)c3ccccc23)cc1OC	?	/	/	/	.	/
Nc1[nH]n(-c2ccccc2)c(=O)c1N=Nc1ccccc1	/	3.5µM	21µM	?	5.4µM	2.5µM
Cc1nc(NCc2ccccc2)c2nc(-c3ccccc3)n(CC3CCN(C)CC3)c2n1	.	/	/	/	/	/
O=C(NCCCN1CCCC1=O)c1cc(-c2ccc3c(c2)OCO3)nc2ccccc12	.	.	.	.	24µM	.
C/C(=N\NC(=O)c1ccc2c(c1)OCO2)c1ccc(O)cc1	/	?	?	.	?	?
Cc1ccccc1C(=O)O/N=C(\N)c1ccncc1	/	3.2µM	?	?	4.3µM	?
C[C@@H](C(=O)Nc1ccc2c(c1)OCCO2)n1nnc2ccccc2c1=O	/	3.55µM	?	?	8.49µM	3.55µM
O=S(=O)(/N=C(/c1ccccc1)N1CCOCC1)c1ccc(F)cc1F	/	/	.	.	/	/
